# Measured values taken from PubChem BioAssay.
# Calls of active or inactive are those of the source. Unless noted, how the calls were made is not given here.
# Columns and labels:
# [1] = compounds binding Alexa647 anti-His antibody – biochemical, small-molecule microarray, 635 nm fluorescence, artefact control for SMM control protein annotation, primary screen (AID 1128); settings: higher = more signal;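 further: score merges feature fluorescence with signal-to-noise for each printed compound spot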
# [2] = tested on: Human papillomavirus type 1a E7 protein (residues 1-88); assay: HPV1a E7 small-molecule binders, primary screen, biochemical, small-molecule microarray, residues 1-88, 635 nm (AID 1129); settings: small-molecule microarray binding, fluorescence 635 nm; higher = more signal
# [3] = molecular target: Focal adhesion kinase 1 (Homo sapiens) (UniProt Q05397); assay: PTK2 protein binding on printed compound slides – biochemical, small-molecule microarray, 635/667 nm fluorescence, BSA, DTT, primary screen (AID 1130); settings: 635 nm fluorescence, higher = more signal;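 further: composite of spot emission at 667 nm and signal to noise over triplicate slides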
# Sequence of Focal adhesion kinase 1 (Homo sapiens) (Q05397 whole entry, looked up): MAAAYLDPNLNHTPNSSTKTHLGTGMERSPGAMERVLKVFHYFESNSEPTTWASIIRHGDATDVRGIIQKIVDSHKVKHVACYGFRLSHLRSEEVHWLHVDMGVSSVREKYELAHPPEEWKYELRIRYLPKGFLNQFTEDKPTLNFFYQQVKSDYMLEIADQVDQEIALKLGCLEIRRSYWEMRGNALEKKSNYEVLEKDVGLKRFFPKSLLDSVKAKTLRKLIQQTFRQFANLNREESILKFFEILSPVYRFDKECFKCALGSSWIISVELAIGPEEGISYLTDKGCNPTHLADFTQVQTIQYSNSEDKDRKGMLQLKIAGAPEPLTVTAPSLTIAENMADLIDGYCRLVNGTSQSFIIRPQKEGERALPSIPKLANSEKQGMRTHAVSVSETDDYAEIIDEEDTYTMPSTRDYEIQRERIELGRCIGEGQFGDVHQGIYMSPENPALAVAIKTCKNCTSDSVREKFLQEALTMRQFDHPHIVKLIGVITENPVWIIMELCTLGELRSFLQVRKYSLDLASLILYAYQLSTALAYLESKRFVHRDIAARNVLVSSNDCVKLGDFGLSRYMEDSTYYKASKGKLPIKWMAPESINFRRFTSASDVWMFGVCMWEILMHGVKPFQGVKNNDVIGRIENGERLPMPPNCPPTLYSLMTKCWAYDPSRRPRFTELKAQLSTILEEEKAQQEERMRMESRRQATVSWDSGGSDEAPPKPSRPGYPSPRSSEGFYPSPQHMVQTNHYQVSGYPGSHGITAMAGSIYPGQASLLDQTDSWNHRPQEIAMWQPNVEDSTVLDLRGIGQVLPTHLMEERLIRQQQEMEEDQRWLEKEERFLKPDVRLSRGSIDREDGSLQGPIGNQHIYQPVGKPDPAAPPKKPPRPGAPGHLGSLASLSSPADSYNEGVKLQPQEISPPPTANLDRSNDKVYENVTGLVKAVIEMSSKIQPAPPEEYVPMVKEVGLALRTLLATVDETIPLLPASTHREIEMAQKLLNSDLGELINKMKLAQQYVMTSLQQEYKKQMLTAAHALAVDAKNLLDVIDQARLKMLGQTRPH
# [4] = tested on: Fibrinogen (Alexa647-labelled); assay: Alexa647-fibrinogen binding to printed small molecules – biochemical, small-molecule microarray, 635/667 nm fluorescence, artefact control for SMM control-protein annotation, profiling panel (AID 1131); settings: fibrinogen-A647 binding fluorescence, higher = more signal;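 further: z-score merges 667 nm fluorescence with per-spot signal-to-noise over triplicate slides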
# [5] = molecular target: Follistatin (Homo sapiens) (UniProt P19883); assay: FST protein binding to printed compounds – biochemical, small-molecule microarray, 635/667 nm fluorescence, primary screen (AID 1132); settings: 635 nm fluorescence, higher = more signal
# Sequence of Follistatin (Homo sapiens) (P19883 whole entry, looked up): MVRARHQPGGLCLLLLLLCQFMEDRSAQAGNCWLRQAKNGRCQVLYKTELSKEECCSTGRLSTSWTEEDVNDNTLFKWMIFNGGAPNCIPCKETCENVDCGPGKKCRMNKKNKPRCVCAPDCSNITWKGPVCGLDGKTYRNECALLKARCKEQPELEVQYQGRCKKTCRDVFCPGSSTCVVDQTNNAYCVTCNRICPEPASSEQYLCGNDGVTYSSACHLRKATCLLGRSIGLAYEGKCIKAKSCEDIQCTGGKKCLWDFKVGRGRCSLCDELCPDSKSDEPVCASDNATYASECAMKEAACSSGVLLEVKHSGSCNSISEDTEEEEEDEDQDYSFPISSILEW
# [6] = molecular target: Fibroblast growth factor 2 (Homo sapiens) (UniProt P09038); assay: basic fibroblast growth factor binding to printed compounds – biochemical, small-molecule microarray, 635/667 nm fluorescence, primary screen (AID 1133); settings: FGF2, fluorescence 635/667, higher = more signal
# Sequence of Fibroblast growth factor 2 (Homo sapiens) (P09038 whole entry, looked up): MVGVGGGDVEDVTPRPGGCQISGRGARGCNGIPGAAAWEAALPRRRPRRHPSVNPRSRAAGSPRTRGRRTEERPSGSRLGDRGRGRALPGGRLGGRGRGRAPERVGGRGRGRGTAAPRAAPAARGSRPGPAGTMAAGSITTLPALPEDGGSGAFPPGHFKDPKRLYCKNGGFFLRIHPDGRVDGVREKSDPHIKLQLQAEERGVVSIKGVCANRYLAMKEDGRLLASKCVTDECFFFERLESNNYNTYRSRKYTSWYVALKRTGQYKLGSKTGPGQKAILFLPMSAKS
# [7] = JC-1 mitochondrial potential readout, lung cancer cells – cell-based, A549, JC-1 fluorescence, basal, 24 h, 100 nL, profiling panel (AID 1138); settings: higher = more signal;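 further: A549 lung adenocarcinoma cells under basal conditions with no added stimulus; test concentration not given here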
# Lefty1 = Lefty1 protein binding to printed compounds – biochemical, small-molecule microarray, 635/667 nm fluorescence, primary screen (AID 1139); settings: fluorescence 635/667, higher = more signal
# [8] = tested on: wheat germ agglutinin (Triticum aestivum), Alexa647-labelled; assay: Alexa647-WGA lectin binding to printed small molecules – biochemical, small-molecule microarray, 635/667 nm fluorescence, artefact control for SMM control-protein annotation, profiling panel (AID 1140); settings: WGA-A647 binding, 635 nm fluorescence, higher = more signal;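 further: score merges 667 nm feature emission with signal to noise over triplicate slides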
# [9] = molecular target: Luciferin 4-monooxygenase (Photinus pyralis) (UniProt P08659); assay: inhibition of purified Photinus pyralis luciferase – biochemical, luminescence, purified enzyme, 2006 set, primary screen (AID 1141); settings: purified firefly luciferase, SteadyGlo luminescence, 30 min; higher = more signal, called active from +8 up or from −8 down;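 further: cell-free assay with purified firefly luciferase at 100 ng per well in PBS; test concentration not given here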
# Sequence of Luciferin 4-monooxygenase (Photinus pyralis) (P08659 whole entry, looked up): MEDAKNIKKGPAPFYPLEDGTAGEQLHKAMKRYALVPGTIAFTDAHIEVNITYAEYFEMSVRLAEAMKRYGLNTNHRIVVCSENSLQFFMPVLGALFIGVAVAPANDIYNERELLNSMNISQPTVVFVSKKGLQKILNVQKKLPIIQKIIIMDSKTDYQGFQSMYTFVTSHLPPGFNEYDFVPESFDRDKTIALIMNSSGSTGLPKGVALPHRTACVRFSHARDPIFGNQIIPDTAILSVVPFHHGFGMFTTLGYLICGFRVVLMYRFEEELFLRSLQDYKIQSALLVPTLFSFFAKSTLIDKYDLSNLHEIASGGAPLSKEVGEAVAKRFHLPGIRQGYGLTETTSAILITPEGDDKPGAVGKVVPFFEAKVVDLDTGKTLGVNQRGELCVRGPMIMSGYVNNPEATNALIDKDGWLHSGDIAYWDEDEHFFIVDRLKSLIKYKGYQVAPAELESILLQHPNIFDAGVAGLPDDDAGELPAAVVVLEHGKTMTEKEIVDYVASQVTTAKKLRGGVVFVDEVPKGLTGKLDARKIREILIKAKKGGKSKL
# [10] = tested on: Wnt5a (protein binding on small-molecule microarray); assay: small molecules binding Wnt5a protein – biophysical, small-molecule microarray, 635/667 nm fluorescence, primary screen (AID 1142); settings: 635 nm fluorescence, higher = more signal;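 further: fluorescence read at 667 nm with signal to noise per printed feature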
# [11] = ATP-based viability of Huh7 replicon cells – cell-based, CellTiter-Glo luminescence, basal, 48 h, cytotoxicity control for HCV replication inhibitor project, primary screen (AID 1143); settings: higher = more signal, called active from +8 up or from −8 down;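 further: Huh7 hepatoma cells carrying a hepatitis C replication reporter with no stimulus; test concentration not given here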
# [12] = Pseudomonas biofilm growth suppression – PAO1 strain, BacTiter-Glo luminescence, LB-PBS, primary screen (AID 1144); settings: P. aeruginosa PAO1 biofilm, 12 h, higher = more signal
# [13] = basal CRE-LacZ reporter activity in PC12 – cell-based, unstimulated, primary screen (AID 1145); settings: no forskolin, luminescence, 4.5 h, higher = more signal, called active from +8 up or from −8 down
# [14] = forskolin-driven CRE-LacZ activity in PC12 – cell-based, CRE-LacZ reporter, forskolin-stimulated, primary screen (AID 1146); settings: luminescence, 4.5 h, higher = more signal, called active from +8 up or from −8 down;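 further: PC12 cells with 6xCRE LacZ reporter stimulated by forskolin 10 µM; beta-galactosidase reporter signal reflecting CREB driven transcription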
# [15] = molecular target: Streptavidin (Streptomyces avidinii) (UniProt P22629); assay: compounds binding control protein streptavidin – biophysical, small-molecule microarray, 635/667 nm fluorescence, artefact control for SMM compound annotation, primary screen (AID 1147); settings: higher = more signal;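 further: signal reflects streptavidin binding to arrayed compounds as a control protein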
# Sequence of Streptavidin (Streptomyces avidinii) (P22629 whole entry, looked up): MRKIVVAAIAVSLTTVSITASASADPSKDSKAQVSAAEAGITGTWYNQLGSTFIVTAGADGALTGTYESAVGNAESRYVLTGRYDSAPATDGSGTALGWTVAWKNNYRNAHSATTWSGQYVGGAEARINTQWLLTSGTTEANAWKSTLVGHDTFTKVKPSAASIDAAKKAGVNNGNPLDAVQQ
# [16] = probe aInhba binding on compound microarray – biochemical, small-molecule microarray, 635/667 nm fluorescence, primary screen (AID 1148); settings: higher = more signal;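 further: score merges 667nm spot fluorescence with signal-to-noise for antibody binding to printed compounds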
# Torsin-1A (Homo sapiens) [17] = molecular target: Torsin-1A (Homo sapiens) (UniProt O14656); assay: TOR1A wild-type binding on microarray – cell lysate, small-molecule microarray, lysate, 635/667 nm, primary screen (AID 1149); settings: COS7 hTOR1A-WT lysate, 635 nm fluorescence, higher = more signal
# Sequence of Torsin-1A (Homo sapiens) (O14656 whole entry, looked up): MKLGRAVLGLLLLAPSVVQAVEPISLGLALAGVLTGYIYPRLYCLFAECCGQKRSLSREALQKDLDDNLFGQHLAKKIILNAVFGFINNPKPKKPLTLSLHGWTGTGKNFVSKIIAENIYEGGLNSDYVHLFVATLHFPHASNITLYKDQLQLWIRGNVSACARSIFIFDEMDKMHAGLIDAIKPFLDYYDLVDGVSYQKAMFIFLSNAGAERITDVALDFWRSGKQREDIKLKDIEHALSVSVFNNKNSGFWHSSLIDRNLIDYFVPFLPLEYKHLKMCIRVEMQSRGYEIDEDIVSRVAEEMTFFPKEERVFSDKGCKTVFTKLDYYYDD
# Torsin-1A (Homo sapiens) [18] = molecular target: Torsin-1A (Homo sapiens) (UniProt O14656); assay: torsin A mutant lysate binding on microarrays – cell lysate, small-molecule microarray, COS7 lysate, 635/667 nm fluorescence, primary screen (AID 1150); settings: COS7 hTOR1A mutant lysate, 635 nm fluorescence, higher = more signal;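 further: score pools 667 nm emission and signal to noise measuring lysate protein binding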
# [19] = tested on: Sonic hedgehog protein (Shh); assay: Sonic hedgehog microarray binding compounds – biochemical, small-molecule microarray, 635/667 nm fluorescence, primary screen (AID 1151); settings: 635 nm fluorescence, higher = more signal;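 further: Shh protein binding to compounds spotted on small-molecule microarray slides; score combines spot fluorescence intensity with signal-to-noise across triplicate slides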
SMILES,composite z-score [1],composite z-score [2],composite z-score [3],composite z-score [4],composite z-score [5],composite z-score [6],z-score [7],composite z-score (Lefty1),composite z-score [8],z-score [9],composite z-score [10],z-score [11],z-score [12],z-score [13],z-score [14],composite z-score [15],composite z-score [16],composite z-score (Torsin-1A (Homo sapiens) [17]),composite z-score (Torsin-1A (Homo sapiens) [18]),composite z-score [19]
COCCn1c(C(=O)N(C)C)cc2c1C[C@H]1CN(C(=O)c3ccccc3)[C@@](Cc3ccc(F)cc3)(C(=O)OC)[C@@H]21,2.3,1.1,0.169,0.485,0.134,-0.158,0.33,-0.0481,1.11,-0.663 (inactive),0.304,-0.394 (inactive),-0.191 (inactive),-0.947 (inactive),-0.578 (inactive),0.45,-0.12,0.249,0.0952,-0.0212
O=C1O[C@H](c2ccccc2)[C@H](c2ccccc2)N2[C@H]1[C@@H](C(=O)NC[C@H](O)c1ccccc1)[C@]1(C(=O)Nc3ccc(C#CC4(O)CCCCCC4)cc31)[C@H]2c1ccccc1OCCO,1.26,1.19,0.412,0.494,1.26,1.54,-1.24,0.586,0.794,0.361 (inactive),1.21,-5.52 (inactive),-0.52 (inactive),-0.325 (inactive),-0.349 (inactive),-0.428,0.214,0.644,1.08,0.877
C=CC[C@]1(C(=O)NCCN2CCOCC2)N=C(c2ccc(OCCCO)cc2)O[C@H]1c1ccccc1N=[N+]=[N-],1.5,1.16,0.0147,0.772,1.32,0.931,0.98,-0.367,0.455,-8.62 (active),0.038,-1.76 (inactive),0.672 (inactive),2.66 (inactive),-1.37 (inactive),1.23,0.126,0.17,-0.0097,0.255
O=C(CS)NCCCCCCNC(=O)[C@H]1C[C@H]2C(=O)N3CCC[C@H]3C(=O)N2[C@H]1c1ccc(O)cc1,1.81,0.828,0.163,0.702,1.37,1.34,-0.708,1.16,0.681,0.102 (inactive),-0.161,-0.514 (inactive),-0.256 (inactive),0.675 (inactive),0.465 (inactive),-0.322,-0.05,0.624,0.947,1.8
O=C1C[C@@](C(=O)O)(c2ccc([N+](=O)[O-])cc2)[C@@H](c2ccc(CO)cc2I)N1CC12CC3CC(CC(C3)C1)C2,0.829,1.11,0.365,0.607,0.348,-0.35,-1.1,0.665,1.03,-0.869 (inactive),0.0743,-5.39 (inactive),-0.142 (inactive),0.468 (inactive),3.72 (inactive),0.975,-0.12,0.663,0.381,0.617
C=C[C@H](C)[C@H](O)c1ccc(OCCO)cc1,-0.151,-1.55,0.151,-2.74,-0.74,-1.2,0.145,-0.91,-0.89,-24.9 (active),-0.965,-1.45 (inactive),0.733 (inactive),-0.272 (inactive),0.0034 (inactive),-1.29,-0.209,-2.73,-1.99,-0.773
CCCNC(=O)[C@@]1(C)c2ccccc2C(=O)N(C(C)C)[C@H]1c1ccc(CO)cc1,-0.853,-0.54,0.198,-0.879,-0.127,-0.343,-0.809,-1.38,-0.867,0.33 (inactive),0.182,-4.29 (inactive),-0.744 (inactive),0.0279 (inactive),0.155 (inactive),-0.586,-0.0791,0.398,-0.435,-0.946
O=C1C2C=CC(C(O)c3ccc(Br)cc3)N(n3cnnc3)C2C(=O)N1Cc1ccccc1 (stereo not given),0.648,1.16,0.407,0.974,0.722,0.298,-0.901,0.425,1.15,1.66 (inactive),0.175,0.245 (inactive),0.913 (inactive),0.127 (inactive),1.03 (inactive),1.27,-0.0375,0.489,1.05,0.232
OCCCc1cc[n+](Cc2cccc(OC(F)(F)F)c2)cc1,1.62,1.01,0.917,0.315,1.18,0.58,-0.672,0.714,0.889,1.14 (inactive),0.012,-1.79 (inactive),-0.781 (inactive),-0.374 (inactive),1.69 (inactive),0.274,-0.0538,1.03,1.59,1.82
C=C(C(=O)CC[C@@H](OC(=O)c1cccnc1)c1ccc(OCCO)cc1)C(C)C,0.222,0.314,-0.17,-0.0579,1.43,1.16,-0.358,1.21,0.752,-3.48 (inactive),0.725,-8.32 (active),0.118 (inactive),20 (active),0.12 (inactive),-0.136,-0.128,0.0998,0.97,1.58
